± gives the standard deviation of the averaged measurements. In all, about 25,000 sequences were measured (“ln(normalized median fluorescence intensity)”: median about 8.9, highest 2% from about 10 on). The entries come from a sample that favours the highest values as a whole.
The sequences below were run on PfAP2-LT AP2 domain (GST-tagged) (assay: gcPBM binding intensity (ln(normalized median fluorescence intensity)); higher = stronger DNA binding).
In short: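 GST-tagged P. falciparum DNA-binding domains produced in E. coli were incubated for 1 h on an Agilent 4 × 180k array of primer-extended double-stranded 36-bp intergenic genomic probes with negative controls. Binding intensity is the highest Masliner-normalised natural-log median intensity across replicate spots of either probe orientation, with bound protein detected by Alexa488 anti-GST antibody at 488 nm.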
For “GATGAATAAATCAAAGCACACATACACCCACATATA [CACACA_site7986]”, the “gcPBM binding intensity (ln)” value was 9.67 ± 0.13.
“AAAATCACAAGACACACACACACAAAAAAAAAAAAA [CACACA_site6791]” was tested, and the “gcPBM binding intensity (ln)” value was 9.94 ± 0.58.
In the case of “AATTAAAATACAAATGTATGCATGTCTCATATAGAA [TGCATGCA_site822]”, the “gcPBM binding intensity (ln)” value is reported as 8.78 ± 0.43.
For “AAAAAAAAAAAAAACACACACATATCTATAATATAT [CACACA_site7481]”, the “gcPBM binding intensity (ln)” value was 9.35 ± 0.44.
“AAAAAAAACAGACACACACACATACACATACATACA [CACACA_site2857]” was tested, and the “gcPBM binding intensity (ln)” value was 10.2 ± 0.19.
In the case of “GGAATATAAATACATACACACATATATATATATATA [CACACA_site4998]”, the “gcPBM binding intensity (ln)” value is reported as 10 ± 0.33.
“CATACACATACACATACACACGCATAGAAACATACG [CACACA_site8666]” was tested, and the “gcPBM binding intensity (ln)” value was 9.55 ± 0.51.
“AAAAATTTGGCATACACACACACACGCACACGCACA [CACACA_site6422]” was tested, and the “gcPBM binding intensity (ln)” value was 10.2 ± 0.21.
“TACATATGAAAATACACACATACATACATATATATA [CACACA_site1673]” was tested, and the “gcPBM binding intensity (ln)” value was 9.21 ± 0.34.
For CTTTATATATATTGCGTGCACATTTTTTTTTTTTTT, the “gcPBM binding intensity (ln)” value was 8.99 ± 0.53.
For “CATATAATTATTTTCACACATATAACTACATCTATA [CACACA_site5915]”, the “gcPBM binding intensity (ln)” value was 8.82 ± 0.43.
In the case of “AGAAAAAAAAAAAAAAAACACACGGTACATTCAAAG [CACACA_site2]”, the “gcPBM binding intensity (ln)” value is reported as 8.84 ± 0.43.
With “GGACAACAAACAAACACACACAAAAAAAAAATAAAA [CACACA_site3791]” the “gcPBM binding intensity (ln)” value was 9.6 ± 0.71.
For “TATTGCCCTTGACACACACACATATAAATAAATATA [CACACA_site7220]”, the “gcPBM binding intensity (ln)” value was 9.34 ± 0.44.
In the case of “ATATTAGTCGAATGATGTACACACATACAAAACATT [XGTACX_site8613]”, the “gcPBM binding intensity (ln)” value is reported as 9.28 ± 0.45.
In the case of “AACAAATACAGACACACACACACACCCAAAAAAAAA [CACACA_site515]”, the “gcPBM binding intensity (ln)” value is reported as 10.2 ± 0.26.
With “AAAAAAACAACATGCACACGCACACCCAAAAAAAGC [CACACA_site72]” the “gcPBM binding intensity (ln)” value was 9.84 ± 0.32.
In the case of “ATTCATTATTCACCTTGTACACAAATGATTATCGTA [XGTACX_site455]”, the “gcPBM binding intensity (ln)” value is reported as 8.93 ± 0.45.
“ATATATATTTTAATAACACACATATATTATATTATA [CACACA_site4387]” was tested, and the “gcPBM binding intensity (ln)” value was 8.7 ± 0.38.
For “AAAAAAAAAAAAAAAACACACACATATATATATATA [CACACA_site8571]”, the “gcPBM binding intensity (ln)” value was 9.72 ± 0.29.
With “AATAATAACAAATGAACACACATATATATGAGCAAA [CACACA_site2121]” the “gcPBM binding intensity (ln)” value was 9.13 ± 0.41.
“CATACACCCCAACACACACACACACCCATATATAAT [CACACA_site8097]” was tested, and the “gcPBM binding intensity (ln)” value was 10.3 ± 0.37.
In the case of “TATATATATATATATACACACACACCCATATATATA [CACACA_site8812]”, the “gcPBM binding intensity (ln)” value is reported as 9.85 ± 0.18.
In the case of “GGTACATACAGACACACACACAAAAAAAAAAAAATA [CACACA_site6844]”, the “gcPBM binding intensity (ln)” value is reported as 9.81 ± 0.64.
In the case of “TATATATATATTTATACACACACATATATTTATATA [CACACA_site8054]”, the “gcPBM binding intensity (ln)” value is reported as 9.13 ± 0.29.
In the case of “ACTTGTAAGAAACACACACACACACCCATATATATA [CACACA_site796]”, the “gcPBM binding intensity (ln)” value is reported as 10.2 ± 0.16.
“TATAAAAGGAAACACACACACATATATATATATATA [CACACA_site939]” was tested, and the “gcPBM binding intensity (ln)” value was 10.2 ± 0.32.
“TACACCCATGGACACACACACACGCATAAAAAAAAA [CACACA_site4933]” was tested, and the “gcPBM binding intensity (ln)” value was 9.85 ± 0.58.
In the case of “CAAAAAAACAAACACACACACACACCCATATATATA [CACACA_site3653]”, the “gcPBM binding intensity (ln)” value is reported as 10.25 ± 0.085.
“TATAAAGGTGAAATTTGTACATAGTCATTTTTTAAT [XGTACX_site4811]” was tested, and the “gcPBM binding intensity (ln)” value was 8.52 ± 0.42.
With “TATACCTTTTTATTCACACATATATGTCATATGTCA [CACACA_site5423]” the “gcPBM binding intensity (ln)” value was 9.28 ± 0.5.
For “TACCCACTAAAATACACACACACACCCACATATATA [CACACA_site6141]”, the “gcPBM binding intensity (ln)” value was 10 ± 0.42.
With “CACGCGCACGAACACACACACACACGCATATAAATA [CACACA_site7103]” the “gcPBM binding intensity (ln)” value was 9.86 ± 0.33.
In the case of “CATATAAATAAACACACACACACATATATATATATA [CACACA_site5309]”, the “gcPBM binding intensity (ln)” value is reported as 10.06 ± 0.064.
With “ATAATATATATGAAATGTACATAAATTTAATGCGAC [XGTACX_site5394]” the “gcPBM binding intensity (ln)” value was 9.18 ± 0.45.
For “TATTTTTTTGTGTTTGGTACACACGTTATAAAAAAT [XGTACX_site2655]”, the “gcPBM binding intensity (ln)” value was 8.8 ± 0.36.
With “CATAGGAACATAAGTTGTACGCTATACATACAACAT [XGTACX_site1054]” the “gcPBM binding intensity (ln)” value was 9.05 ± 0.45.
“GCACGAAACAATGTATATATATATATATATATATAT [GTGCAC_negctrl_site412]” was tested, and the “gcPBM binding intensity (ln)” value was 10.32 ± 0.078.
For “ATTTAAATAATATGTACACACATTTAAAAAATTATA [CACACA_site2816]”, the “gcPBM binding intensity (ln)” value was 8.76 ± 0.44.
With “ATATATATATTTTTATGAGGCATAAGTAATATTTTT [TGCATGCA_negctrl_site317]” the “gcPBM binding intensity (ln)” value was 8.53 ± 0.4.
With “TACAATAAGGATAAGTGTACATATGTGCATACATAT [XGTACX_site7188]” the “gcPBM binding intensity (ln)” value was 8.96 ± 0.35.
In the case of “ATAACAATTATTTGTCGACACACGTATATGTTATTT [CACACA_site1766]”, the “gcPBM binding intensity (ln)” value is reported as 9.41 ± 0.38.
In the case of “AATAAATAAATACATCTCAGTATATAAACAAACAAA [CACACA_negctrl_site1604]”, the “gcPBM binding intensity (ln)” value is reported as 8.89 ± 0.51.
For “TACACGCAGAAACACACACACACACCCATATATATA [CACACA_site637]”, the “gcPBM binding intensity (ln)” value was 10.1 ± 0.28.
“TATTAATTATATTTATGTACATAATCATATTATTAT [XGTACX_site7938]” was tested, and the “gcPBM binding intensity (ln)” value was 8.94 ± 0.44.
In the case of “AATGAACTCACGAGCACACACACACCGATATATATA [CACACA_site4710]”, the “gcPBM binding intensity (ln)” value is reported as 10.1 ± 0.35.
For “TACATACACAGACACACACACATATATATATATATA [CACACA_site3557]”, the “gcPBM binding intensity (ln)” value was 10.1 ± 0.19.
With “AGTATATAAAATACTGTATCGATGGGGGAGGGCGCA [CACACA_negctrl_site1612]” the “gcPBM binding intensity (ln)” value was 10 ± 0.44.
“TTAAAGCACCCATGCACACACACAAGGGAAAAGAAA [CACACA_site4289]” was tested, and the “gcPBM binding intensity (ln)” value was 9.49 ± 0.4.
With “TAAAACAAAATGGTAACACACACATATATATATATA [CACACA_site8590]” the “gcPBM binding intensity (ln)” value was 9.87 ± 0.15.
“GTACATACATAAAACACACACATATATATATATATA [CACACA_site1826]” was tested, and the “gcPBM binding intensity (ln)” value was 10.17 ± 0.071.
“ATAAAAAAAGGACACACACACATATATATATATATA [CACACA_site5662]” was tested, and the “gcPBM binding intensity (ln)” value was 10.46 ± 0.05.
With “CTGATATATAGATGTAGTACATAAAAATGACGAATT [XGTACX_site5612]” the “gcPBM binding intensity (ln)” value was 8.99 ± 0.47.
For “TATTTTAAAAAAAAAAGTACACATAATATATATAAC [XGTACX_site5416]”, the “gcPBM binding intensity (ln)” value was 8.57 ± 0.57.
For “TCATAGTATGGACACACACACACACCCATATATATA [CACACA_site5033]”, the “gcPBM binding intensity (ln)” value was 10 ± 0.25.
With “CATAAAAATATTAATAAACACACAATCAGATATTGA [CACACA_site9032]” the “gcPBM binding intensity (ln)” value was 8.87 ± 0.45.
With “AAAAAAAAAAAAGAAACACACATATATATATATATA [CACACA_site140]” the “gcPBM binding intensity (ln)” value was 9.9 ± 0.071.
“AATGTATATAATATTAATATGTAAATATATAATCAA [CACACA_negctrl_site1683]” was tested, and the “gcPBM binding intensity (ln)” value was 8.72 ± 0.39.
For “TTTATATATAAATAATGTACAAAAAATTTTAAAAAG [XGTACX_site7990]”, the “gcPBM binding intensity (ln)” value was 8.39 ± 0.39.
“TCTCCTTGTTCCTTTTTTTTAAAAAAAAACATTAAA [CACACA_negctrl_site679]” was tested, and the “gcPBM binding intensity (ln)” value was 8.47 ± 0.52.
In the case of “AAATGTACAGGACGCACACACATATTTATATTTATA [CACACA_site7689]”, the “gcPBM binding intensity (ln)” value is reported as 9.53 ± 0.3.
In the case of “ATGCATATATTTATGTGTACATATATTTGTAGGGGG [XGTACX_site6063]”, the “gcPBM binding intensity (ln)” value is reported as 10.2 ± 0.36.
For “AATATTTTTATATATATACACACTTACATATATATA [CACACA_site3609]”, the “gcPBM binding intensity (ln)” value was 8.91 ± 0.4.
In the case of “CAAAAATAACGAGTCAAACACACATATATATATATA [CACACA_site2038]”, the “gcPBM binding intensity (ln)” value is reported as 9.86 ± 0.3.

From the supplement of paper PMC11417369
